Hits are enriched below; roughly 3.3% of the tested compounds scored in any of these assays.
ABHD5 PLIN5 PPI: blocks binding of human ABHD5 to perilipin-5 | AID 602281 | actives 0.78% (n = 360,000) | Q00G26+Q8WTS1 | inhibition, % at 4 µM | Split G. princeps luciferase complementation, luminescence, 4 h;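 active = inhibition above the mean inhibition across every tested compound plus 3 SD, cut at about 22% in these data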;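 note: 0% = DMSO only wells and the 100% control is not disclosed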
NOD2-RIPK2 inh: blocks binding of human NOD2 to RIPK2; O43353; CHO BLA complementation NOD2-RIPK2, CCF4 ratio; inhibition, % at 4.98 µM; actives 0.38% (n = 360,000); AID 624267; in the data active = inhibition above about 21%;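 note: 0% = vehicle only and 100% = reference blocker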
TLR9-MyD88 block: inhibitors of human TLR9-MyD88 binding; AID 504734; inhibition, % at 4.98 µM; CHO BLA complementation TLR9-MyD88, CCF4 FRET ratio; actives 0.21% (n = 340,000); Q9NR96+Q99836;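 active = inhibition above the mean over all tested compounds plus 3 SD, cut at about 21% in these data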;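 note: 0% = DMSO only wells and 100% = clavulanate BLA inhibitor control wells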
rCAG RNA binder: molecules binding r(CAG) RNA repeats | r(CAG) RNA repeat, TO-PRO-1 dye displacement fluorescence | AID 651821 | inhibition, % at 3 µM | actives 1.3% (n = 370,000);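 active = inhibition above the plate cutoff, the mean of all test compounds on that plate plus 3 SD, cut at about 35% in these data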;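 note: 0% = DMSO alone and 100% = 100 µM mitoxantrone as full dye displacement; higher means more dye released from RNA so lower well fluorescence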
PRMT1 FP inh: blocks human protein arginine methyltransferase 1. AID 652257. Q99873. inhibition, % at 2.79 µM. recombinant PRMT1, activity-based probe fluorescence polarization. actives 1.3% (n = 370,000);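 active = inhibition above about 21% made by adding two undisclosed values, limit read from the data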
Target sequence (Q99873 whole entry, looked up): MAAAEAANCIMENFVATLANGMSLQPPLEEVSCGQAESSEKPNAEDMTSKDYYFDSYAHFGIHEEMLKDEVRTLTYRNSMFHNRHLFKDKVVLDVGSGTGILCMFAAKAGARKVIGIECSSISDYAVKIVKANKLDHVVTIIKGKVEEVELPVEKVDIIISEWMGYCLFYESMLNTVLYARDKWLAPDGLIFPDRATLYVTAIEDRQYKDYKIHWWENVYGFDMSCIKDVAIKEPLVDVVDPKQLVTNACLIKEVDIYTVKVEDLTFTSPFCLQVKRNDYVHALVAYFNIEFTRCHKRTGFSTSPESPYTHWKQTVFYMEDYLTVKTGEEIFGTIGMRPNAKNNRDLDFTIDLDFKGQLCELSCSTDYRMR
TLR4 MyD88 comp: TLR4-MyD88 interaction inhibition in cells | HeLa CL3-4 TLR4/MyD88 BLA complementation, FRET ratio | inhibition, % at 8.4 µM | actives 0.18% (n = 200,000) | AID 861; in the data active = inhibition above about 25%;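 note: 0% = vehicle and 100% = reference inhibitor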
rCAG binder conf: r(CAG) RNA repeat binding, confirmation; shares compounds with rCAG RNA binder; TO-PRO-1 dye displacement fluorescence; inhibition, % at 3 µM; actives 70% (n = 4,300);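 active = inhibition above a per-plate cutoff, the mean inhibition of sample wells plus 3 SD, cut at about 35% in these data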;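 note: loss of TO-PRO-1 fluorescence as compound displaces dye from 1x1 AA loop RNA; 0% = DMSO only wells and 100% = 100 µM mitoxantrone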
dCAG dye counter: disrupts DNA CAG TO-PRO-1 complex, flagging rCAG hits | AID 652068 | d(CAG) DNA oligo TO-PRO-1 dye displacement, fluorescence | shares compounds with rCAG RNA binder | actives 94% (n = 4,300) | inhibition, % at 3 µM;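 active = inhibition above its plate's cutoff, the mean test-well inhibition plus 3 SD, cut at about 4.8% in these data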;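 note: 0% = DNA dye mix with DMSO and 100% = 100 µM mitoxantrone; hits displace the dye from DNA and so lower well fluorescence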
dCAG dye DR: DNA CAG dye complex inhibition, dose response counter-screen. IC50, µM. shares compounds with rCAG RNA binder. actives 20% (n = 250). DNA CAG/GTC duplex TO-PRO-1 dye displacement fluorescence; in the data active = IC50 below about 10 µM
Starred values were filed as active, the others as inactive.

COCCN(C(=O)COC(=O)c1ccc(Cl)s1)c1c(N)n(Cc2ccccc2)c(=O)[nH]c1=O was read as ABHD5 PLIN5 PPI 2, NOD2-RIPK2 inh 2, TLR9-MyD88 block -1, rCAG RNA binder -5 and PRMT1 FP inh 0.
`CCC(Sc1nc(-c2ccccc2)cc(=O)[nH]1)C(=O)O` (centres undefined) gave ABHD5 PLIN5 PPI -4, NOD2-RIPK2 inh 8, TLR9-MyD88 block 0, rCAG RNA binder 2, PRMT1 FP inh 0 and TLR4 MyD88 comp 10.
`COc1cc(C=Nn2c(-c3cc(-c4ccccc4)n[nH]3)n[nH]c2=S)ccc1OC(C)=O` gave rCAG RNA binder 58*, PRMT1 FP inh 33*, rCAG binder conf 44* and dCAG dye counter 13*.
Screening Cc1ccc(C(CC(=O)O)NC(=O)c2ccc(S(=O)(=O)N3CC(C)OC(C)C3)cc2)cc1 (centres undefined) returned ABHD5 PLIN5 PPI -11, NOD2-RIPK2 inh -9, TLR9-MyD88 block 4, rCAG RNA binder 7 and PRMT1 FP inh 3.
Screening CC(C)(C)c1cc(NC(=O)CSc2nncs2)n(-c2ccccc2)n1 returned ABHD5 PLIN5 PPI -4, NOD2-RIPK2 inh 6, TLR9-MyD88 block -6, rCAG RNA binder 4, PRMT1 FP inh 0 and TLR4 MyD88 comp -6.
COc1ccc(C=CC(=O)c2ccc([N+](=O)[O-])cc2)cc1 was read as ABHD5 PLIN5 PPI 16, NOD2-RIPK2 inh -12, TLR9-MyD88 block -4, rCAG RNA binder 5 and PRMT1 FP inh 0.
For CC1(C)Cc2c(C#N)c(N3CCN(C(=O)c4ccco4)CC3)nc(-c3ccco3)c2CS1 the results were ABHD5 PLIN5 PPI 4, NOD2-RIPK2 inh 7, TLR9-MyD88 block -5, rCAG RNA binder 2, PRMT1 FP inh -2 and TLR4 MyD88 comp -5.
O=C1NN(c2ccc(Cl)c(Cl)c2)C(=O)/C1=C/c1ccc(-c2ccccc2C(=O)O)o1 was read as ABHD5 PLIN5 PPI 6, NOD2-RIPK2 inh -3, TLR9-MyD88 block -3, rCAG RNA binder 73*, PRMT1 FP inh 7, rCAG binder conf 67* and dCAG dye counter 26*.
Screening Cc1oc2c(c(C)cc3oc(=O)c(CC(=O)N[C@H](C(=O)O)C(C)C)c(C)c32)c1C returned ABHD5 PLIN5 PPI 4, NOD2-RIPK2 inh -3, TLR9-MyD88 block 3, rCAG RNA binder 22 and PRMT1 FP inh 0.
CCOc1cc(/C=N/N=C2/NC(=O)C(CC(=O)O)S2)ccc1OCc1ccc(Cl)cc1 (centres undefined) was read as ABHD5 PLIN5 PPI -5, NOD2-RIPK2 inh -11, TLR9-MyD88 block -15, rCAG RNA binder 60*, PRMT1 FP inh -1, TLR4 MyD88 comp 0, rCAG binder conf 40* and dCAG dye counter 10*.
O=C(CCC1CCCC1)N[C@@H](Cc1ccc(O)cc1)C(=O)O was read as ABHD5 PLIN5 PPI -6, NOD2-RIPK2 inh -16, TLR9-MyD88 block -11, rCAG RNA binder 1, PRMT1 FP inh 0 and TLR4 MyD88 comp -7.
`COc1ccc2nc(NC(=O)c3ccc(NS(=O)(=O)c4cccs4)cc3)sc2c1` gave ABHD5 PLIN5 PPI 2, NOD2-RIPK2 inh -3, TLR9-MyD88 block -6, rCAG RNA binder 65*, PRMT1 FP inh 5, TLR4 MyD88 comp 8, rCAG binder conf 66* and dCAG dye counter 29*.
Screening COc1ccc(C2C(C#N)=C(N)Oc3c2c(-c2ccccc2)nn3-c2ccccc2)c(OC)c1OC (centres undefined) returned ABHD5 PLIN5 PPI -25, NOD2-RIPK2 inh -21, TLR9-MyD88 block -5, rCAG RNA binder 42*, PRMT1 FP inh 3, TLR4 MyD88 comp -7, rCAG binder conf 23 and dCAG dye counter 10*.
For CC(=O)c1ccc(S(=O)(=O)NCc2ccc(C(=O)NCC(c3ccccc3)N(C)C)cc2)cc1 (centres undefined) the results were ABHD5 PLIN5 PPI 4, NOD2-RIPK2 inh 0, TLR9-MyD88 block 11, rCAG RNA binder 8 and PRMT1 FP inh -6.
CN(Cc1ccc(F)cc1)S(=O)(=O)c1nnc(NC(=O)c2ccccc2)s1 was read as ABHD5 PLIN5 PPI -2, NOD2-RIPK2 inh -3, TLR9-MyD88 block 12, rCAG RNA binder 42*, PRMT1 FP inh 2, rCAG binder conf 43* and dCAG dye counter 11*.
COc1ccc(S[C@]2(C(=O)N3CCOCC3)CC(=O)N(c3ccccc3)[C@@H]2c2ccc(OC)cc2)cc1 was read as rCAG RNA binder 5 and PRMT1 FP inh 6.
`COc1ccc(N2CC(C(=O)Nc3ccc(S(=O)(=O)Nc4nccs4)cc3)CC2=O)c(OC)c1` (centres undefined) gave ABHD5 PLIN5 PPI -7, NOD2-RIPK2 inh 7, TLR9-MyD88 block -5, rCAG RNA binder 28 and PRMT1 FP inh 3.
Screening O=C(C1CCN(c2nc(-c3ccc(Br)cc3)cs2)CC1)N1CCNCC1 returned PRMT1 FP inh -3.
Cc1cccc(NC(=S)NNC(=O)COc2ccc(Cl)cc2Cl)c1 was read as ABHD5 PLIN5 PPI -11, NOD2-RIPK2 inh -2, TLR9-MyD88 block -10, rCAG RNA binder 45*, PRMT1 FP inh 17, TLR4 MyD88 comp -7, rCAG binder conf 33 and dCAG dye counter 10*.
Screening Cc1ccc(NC(=O)CN2C(=O)S/C(=C\c3ccc(-c4cccc(C(=O)O)c4C)o3)C2=O)cc1 returned TLR4 MyD88 comp 3.
COc1ccc(CCn2c(O)cc3nn(-c4nc5ccccc5s4)c(=O)c-3c2C)cc1 was read as ABHD5 PLIN5 PPI -4, NOD2-RIPK2 inh -8, TLR9-MyD88 block -11, rCAG RNA binder 67*, PRMT1 FP inh 7, rCAG binder conf 84* and dCAG dye counter 51*.
For Cc1ccc(C)c(OCC(=O)Nc2ccc(S(=O)(=O)Nc3onc(C)c3C)cc2)c1 the results were ABHD5 PLIN5 PPI 0, NOD2-RIPK2 inh -2, TLR9-MyD88 block -3, rCAG RNA binder 48*, PRMT1 FP inh 0, rCAG binder conf 46* and dCAG dye counter 13*.
Screening CC(/C=C1\SC(=S)N(CCCC(=O)Nc2ccc(C(=O)O)c(O)c2)C1=O)=C\c1ccccc1 returned TLR4 MyD88 comp -21.

Screens: PubChem BioAssay, The Scripps Research Institute Molecular Screening Center
